# Pf growth 48h: Primary qHTS for delayed death inhibitors of the malarial parasite plastid, 48 hour incubation. P. falciparum luciferase growth in erythrocytes, 48 h. Potency, µM (top dose mostly 28.7 µM), usual class: inhibitors. 5.9% of 310,000 active. AID 504832, 2011
#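 Erythrocytes infected with P. falciparum carrying an integrated firefly luciferase reporter (2% hematocrit, 0.1% parasitemia final) were exposed to compounds in RPMI 1640 with 0.5% Albumax at 37 C, 5% CO2. Growth inhibition was scored as reduced luminescence.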
# Pf growth 96h: Primary qHTS for delayed death inhibitors of the malarial parasite plastid, 96 hour incubation; P. falciparum luciferase reporter growth, 96 h; Potency, µM (titrated, usually from 28.7 µM), most hits filed as inhibitors; 6.9% of 320,000 active
#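 P. falciparum expressing integrated firefly luciferase grown in erythrocytes (2% hematocrit, 0.05% parasitemia final) with compounds for 96 hours at 37 C, 5% CO2. Growth inhibition read as loss of luminescence after adding luciferase detection reagent.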
# Sm TGR inh: qHTS Assay for the Inhibitors of Schistosoma Mansoni Peroxiredoxins. Schistosoma mansoni thioredoxin glutathione reductase (TGR), Q962Y6. purified TGR, DTNB reduction, TNB absorbance 405 nm. Potency, µM (top dose mostly 114 µM), actives largely listed as inhibitors. 3% of 360,000 active. AID 485364, 2010; also: nearly all actives have a fitted effect of over 60% in size
#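 TGR 20 nM + NADPH 100 uM (dispensed conc.), cpd preinc 15 min RT; start with NADPH (500 uM addition) then DTNB (15 mM addition). Kinetic TNB absorbance, 405 nm filter. Four-parameter Hill fit across titration.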
# FBPA Giardia inh: qHTS Assay for Inhibitors of Fructose-1,6-bisphosphate Aldolase from Giardia Lamblia; A8B2U2; purified Giardia FBPA; Potency, µM (titrated, usually from 59.6 µM), actives largely listed as inhibitors; 0.71% of 290,000 active; also: nearly all actives have a fitted effect of over 55% in size
# Target sequence (A8B2U2 whole entry, looked up): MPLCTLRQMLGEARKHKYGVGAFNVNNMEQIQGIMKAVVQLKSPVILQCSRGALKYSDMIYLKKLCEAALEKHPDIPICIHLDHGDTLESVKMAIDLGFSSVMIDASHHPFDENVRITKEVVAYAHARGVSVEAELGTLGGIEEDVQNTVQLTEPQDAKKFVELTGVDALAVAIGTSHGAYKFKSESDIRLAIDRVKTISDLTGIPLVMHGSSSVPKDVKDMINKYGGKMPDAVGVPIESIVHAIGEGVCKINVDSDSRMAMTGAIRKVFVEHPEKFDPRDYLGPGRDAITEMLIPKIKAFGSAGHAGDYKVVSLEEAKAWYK
#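 Giardia FBPA (40 nM reagent) was preincubated 10 min at RT with compound (up to 57.5 uM final), then substrate plus GAPDH/TPI/NAD/arsenate coupling system with diaphorase/resazurin was added; resorufin fluorescence (525/598 nm) was read after 20 min.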
# HCMV antiviral: qHTS Assay for inhibitors of the human cytomegalovirus (HCMV); HFF cells, HCMV-luciferase reporter, 72 h; active compounds read low; activity change, negative = inhibition, % at 57.5 µM; 4.5% of 410,000 active; AID 1259415, 2018; in the data active = activity change below about -60%; inconclusive = no clear call, values can overlap the other calls; inactive = above about -39%
#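 Inhibition of viral replication was scored as loss of reporter luminescence in HFFs infected with HCMV-luciferase (MOI 1 PFU/cell) for 72 h; compounds tested at 2 doses, normalized to buffer and Salinomycin controls.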
# Hits are given with their value; i = inactive; ? = inconclusive; nt = not tested or not shown; ! = not confirmed by another sample. Rows were chosen to be rich in hits. Some 14% of all compounds tested hit in one or more screens of this group. Unless noted, calls follow the shape of the dose curve; as a rule, active = well fitted curve in the direction sought with a large enough effect; inconclusive = small, poorly fitted or top-dose-only effect, or another doubt; inactive = no such curve, though single readings can be large; an effect the other way counts as inactive or inconclusive.
SMILES,Pf growth 48h,Pf growth 96h,Sm TGR inh,FBPA Giardia inh,HCMV antiviral
CCc1cccc2c(C(=O)CN3C(=O)NC(C)(c4cccc5ccccc45)C3=O)c[nH]c12 (centres undefined),?,10µM,i,i,i
O=C(Oc1ccc(NC(=O)c2cc3c(cc2Br)OCO3)cc1)c1ccccc1,i,i,i,i,i
CSc1ncc2c(n1)-c1ccccc1N(Cc1ccccc1C)S2(=O)=O,nt,nt,i,nt,i
CC(Sc1nnc(-c2cccnc2)n1N)C(=O)Nc1ccc2c(c1)OCCO2 (centres undefined),i,i,i,nt,i
O=C(NCc1ccccc1OC(F)(F)F)C1CCC(=O)N(C2CC2)C1 (centres undefined),i,12µM,i,nt,i
CN(C)c1ccc(CNC(=O)c2sc3ncccc3c2-n2cccc2)cc1,nt,nt,i,nt,i
COc1ccc(OC)c(-c2nc(C(=O)NCC3CCCO3)cc3c2[nH]c2ccccc23)c1 (centres undefined),?,?,i,i,i
COc1ccc2[nH]c(C)c(C(=O)CN3CCN(C(=O)c4ccco4)CC3)c2c1,?,nt,?,i,i
Cc1ccc(C)c(C(=O)CN2C(=O)NC3(CCc4ccccc43)C2=O)c1 (centres undefined),?,15µM,i,nt,i
COc1cc2c(cc1OC)C(CC(=O)O)N(C(=O)Nc1cc(OC)c(OC)c(OC)c1)CC2 (centres undefined),nt,nt,i,nt,i
COc1cccc(CSc2nnc(-c3ccco3)n2C)c1,?,i,40µM,i,i
O=C(c1ccccc1)c1c[nH]c2cc3c(cc2c1=O)OCCO3,i,14.7µM,i,i,i
O=C(CC[C@H]1O[C@@H](n2ccc(=O)[nH]c2=O)[C@H](O)[C@@H]1O)NC1CCN(Cc2ccccc2)C1 (some centres undefined),nt,nt,nt,nt,i
CCCCC[n+]1ccn(C2=C([O-])c3ccccc3C(=O)/C2=N\S(=O)(=O)c2ccccc2)c1,2.94µM,5.86µM,i,nt,-77.1
Cc1nnc(SCC(=O)NC2CCCC(C)C2C)n1N (centres undefined),nt,nt,nt,nt,i
O=C(NCc1cnn(-c2ccccc2)c1)C1CCC(=O)N(C2CC2)C1 (centres undefined),i,5.2µM,i,nt,i
CC(SCc1ccccc1)C(=O)Nc1ccccc1F (centres undefined),i,0.93µM,i,i,i
Cc1ccc(CONC(=O)c2ccc(OC(F)F)cc2)cc1,i,i,i,i,i
CC(N)C(=O)c1ccco1 (centres undefined),?,i,i,i,-68
CN1CC(=O)Nc2ccccc2C1=O,i,i,i,i,i
CC1Cc2ccccc2N1C(=O)CSc1nnc(N)s1 (centres undefined),i,i,i,nt,i
Cc1cc(C(=O)CN2C(=O)NC3(CCCc4sccc43)C2=O)c(C)n1-c1ccc(Cl)cc1 (centres undefined),9.3µM,?,i,i,-62
Cc1cccc(NC(=O)C2CC(=O)n3cnnc3S2)c1 (centres undefined),i,nt,0.398µM,?,i
COC(=O)C1CCN(C(=O)COC(=O)c2cc(-c3cccs3)nn2-c2ccccc2)CC1,?,i,i,nt,i
CC(OC(=O)c1ccc(S(C)(=O)=O)c([N+](=O)[O-])c1)C(=O)NC1C2CC3CC(C2)CC1C3 (centres undefined),nt,nt,nt,nt,-97
SMILES,Pf growth 48h,Pf growth 96h,Sm TGR inh,FBPA Giardia inh,HCMV antiviral
COc1ccccc1/C=C/C(=O)c1cc(Br)ccc1OC(=O)c1ccco1,nt,nt,nt,nt,i
COc1ccc(NC(=O)CSc2nnc(-c3ccccc3C)n2C)cc1,?,i,i,i,-67
O=C(NCc1ccco1)c1cc([N+](=O)[O-])cc([N+](=O)[O-])c1,i,i,i,i,i
Cn1cccc1-c1nc2ccc(NC(=O)c3ccc([N+](=O)[O-])cc3)cc2[nH]1,nt,?,i,i,i
COc1ccc(C(=O)NCCn2cc(SCc3ccc(C(F)(F)F)cc3)c3ccccc32)cc1OC,nt,nt,i,nt,-62
C/C(=N\NC(=O)Cc1cccc2ccccc12)c1ccncc1,i,?,i,i,i
C[C@@H](C(=O)Nc1ccc2ccccc2c1)[C@H]1C[C@]1(C)[C@H](NS(=O)(=O)c1ccccc1)c1ccccc1,1.04µM,?,i,i,i
O=C(CSc1nnc(Cc2cc(=O)[nH]c(=O)[nH]2)n1-c1ccc(F)cc1)NC1CCCC1,nt,5.9µM,i,i,i
Cn1nc(C(=O)OCC(=O)Nc2cccc(S(=O)(=O)N3CCCC3)c2)c2ccccc2c1=O,12µM,i,i,i,i
Oc1ccc(N=Cc2ccc(-c3cccs3)s2)cc1,?,?,22µM,3.5µM,i
COc1ccc2[nH]c(C)c(C(=O)CN3CCN(C/C=C/c4ccccc4)CC3)c2c1,?,8.28µM,i,i,i
COc1ccccc1NC(=O)CC(c1ccc(F)cc1)c1ccco1 (centres undefined),?,i,?,i,i
CCn1c(SCC(=O)Nc2c(C)cccc2C)nnc1-c1nonc1NC(C)=O,nt,nt,i,nt,i
Cc1ccc(C(=O)NCCn2cc(SCC(=O)N3CCOCC3)c3ccccc32)cc1,i,i,i,i,-63
Cn1cc(Br)c(C(=O)Nc2c(F)c(F)c(F)c(F)c2F)n1,i,i,i,i,i
Cn1cc([N+](=O)[O-])c(C(=O)Nc2ccc3nc(-c4ccccc4)[nH]c3c2)n1,?,i,i,i,-83
O=C(CCC(=O)N1CCN(c2ccccc2F)CC1)N1CCN(c2ccc(F)cc2)CC1,i,?,i,i,-62.3
Cc1cccc(NC(=O)Cc2nc(-c3c[nH]c(C(=O)N4CCCC4)c3)cs2)c1,12µM,?,i,nt,i
Cc1ccc2nc(N3C(=O)CNC3=S)sc2c1,?,i,i,?,-92
Cc1cc(C(=O)N2CCC2(C)C(=O)NS(=O)(=O)c2ccccc2Cl)nn1C (centres undefined),nt,nt,nt,nt,i
Cc1cccc(C(c2c(C)nn(-c3ccccc3)c2N)c2c(C)nn(-c3ccccc3)c2N)c1,i,?,i,i,i
Cn1c(O)c(C2=NNC(c3ccc(Cl)cc3)C2)c(=O)n(C)c1=O (centres undefined),13µM,?,i,?,i
Cc1cc(-c2ccc(C)c(S(=O)(=O)NCCc3ccc(S(N)(=O)=O)cc3)c2)on1,i,i,i,nt,-64!
O=C(NCC(c1ccco1)N1CCCCC1)c1ccc(COc2ccccc2)cc1 (centres undefined),?,2.94µM,i,nt,i
Cc1ccc(CNS(=O)(=O)c2cc3c(cc2Cl)NC(=O)CO3)o1,nt,nt,32µM,nt,i

# Assay outcomes deposited in PubChem BioAssay by National Center for Advancing Translational Sciences (NCATS).
